# According to PubChem BioAssay AID504832 (National Center for Advancing Translational Sciences (NCATS), 2011):
# Hit rate of the full screen: of about 310,000 compounds, about 18,000 (5.8%) were called active. Entries that show only a call come without a potency. About 22% were inconclusive and are not listed. This is one part of a sample in which actives are shown more often than they occur. The call rests on the fitted dose curve; in most records, active means well fitted inhibition curve with a large enough effect; inconclusive means small, poorly fitted or top-dose-only effect, or another doubt; inactive means no such curve, though single readings can be large or run the other way.
# Assay: Primary qHTS for delayed death inhibitors of the malarial parasite plastid, 48 hour incubation
# Settings: P. falciparum luciferase growth in erythrocytes; series mostly up to 28.7 µM
# Summary of the method: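 Compounds are pin-transferred into medium, infected erythrocytes (2% hematocrit, 0.1% parasitemia final) are added, and plates sit one parasite generation at 37 C in 5% CO2. Detection reagent is then added and luminescence measured.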
# Potency means the concentration at half of the fitted maximal effect.
row,SMILES,Potency
1,Cc1ccc2c(c1)C1CN(C)CCC1N2S(=O)(=O)c1ccc(Oc2ccc([N+](=O)[O-])cc2)cc1 (stereo not given),8.28 µM (active)
2,Cc1c(C(=O)NCCN(C)C)oc2ccc(S(=O)(=O)N3CCCC3)cc12,inactive
3,COc1cccc(NC(=O)C2c3cc(OC)c(OC)cc3C(=O)N(C)C2c2cccnc2)c1 (stereo not given),8.28 µM (active)
4,CC1=CC(C)(C)Nc2ccc(OC(=O)CN3C(=O)C4CCCCC4C3=O)cc21 (stereo not given),10.4 µM (active)
5,NC(=O)COc1ccccc1C(=O)NC12CC3CC(CC(C3)C1)C2,inactive
6,Cc1ccc(NC(=O)Cc2nnc(SCC(=O)Nc3nncs3)n2C)cc1,inactive
7,CCOc1cc(C(=S)N2CCOCC2)ccc1OS(=O)(=O)c1ccc(Br)cc1,inactive
8,Nc1nc(NCc2ccccc2)n(-c2ccccc2)n1,inactive
9,O=C(CNC(=O)c1ccccc1)Oc1ccc([N+](=O)[O-])cc1,inactive
10,Cc1ccc(C(CC(=O)O)Nc2nc(N3CCCCC3)nc(N3CCCCC3)n2)cc1 (stereo not given),inactive
11,COC(=O)c1ccccc1Sc1c(/C=N/OCc2ccc(Cl)cc2)c(C(F)(F)F)nn1C,1.85 µM (active)
12,O=C(CN(C(=O)c1nsc(Cl)c1Cl)c1cccc(F)c1)NC1CCCC1,inactive
13,COc1cc(C(=O)NCC(=O)NCCSc2ccc(Br)cc2)cc(OC)c1OC,inactive
14,CC(Sc1nnc(-c2cccs2)n1C1CC1)C(=O)NCC1CCCO1 (stereo not given),inactive
15,CCc1noc(C)c1C(=O)N1CCN(S(=O)(=O)c2cccc(C(F)(F)F)c2)CC1,inactive
16,O=C(NCc1ccco1)c1ccc([N+](=O)[O-])cc1Cl,inactive
17,CN(CC(=O)Nc1ccc(F)cc1)CC(=O)N1CCCCC1,inactive
18,Cn1c(=N)n(CC(O)c2ccccc2)c2ccccc21 (stereo not given),inactive
19,CCCCCn1c(=O)c(C(=O)Nc2c(C)n(C)n(-c3ccccc3)c2=O)c(O)c2ccccc21,inactive
20,O=c1oc2ccc(C#CC3(O)CCCCC3)cc2cc1-n1cc(-c2ccsc2)nn1,inactive
21,COc1ccc(-n2c(C)cc(C(=O)CN3C(=O)NC4(CCc5ccccc54)C3=O)c2C)cc1 (stereo not given),4.15 µM (active)
22,O=C(O)CCn1c(Cc2ccccc2)nc2ccccc21,inactive

row,SMILES,Potency
1,COc1ccc(/C(C)=N/NC(=O)c2ccc3nc[nH]c3c2)cc1,inactive
2,O=C(Nc1ccc(N2C(=O)c3cccc4cccc(c34)C2=O)cc1)c1ccc(N2CCCCC2)c([N+](=O)[O-])c1,inactive
3,CC1CCCN(CCCNC(=O)CN2C(=O)COc3ccc(S(=O)(=O)N4CCOCC4)cc32)C1 (stereo not given),inactive
4,CN(Cc1cccs1)C(=O)CN1C(=O)c2ccccc2S1(=O)=O,inactive
5,CC(C)n1c(C(O)c2ccccc2)nc2ccccc21 (stereo not given),inactive
6,O=C(NCC(=O)N1CCCCCCC1)c1ccccc1Cl,inactive
7,CC(C)c1ccc(-c2noc(C3CCCN(S(C)(=O)=O)C3)n2)cc1 (stereo not given),inactive
8,Cc1ccc(C(=O)Nc2ncccc2C)cc1S(=O)(=O)N1CCOCC1,inactive
9,COc1ccc(C(=O)Nc2cccnc2)cc1C(=O)Nc1cccnc1,inactive
10,CC(C)C(=O)N1CC(=O)Nc2ccc(F)cc2C1c1ccc(F)cc1 (stereo not given),inactive
11,Cn1nc([N+](=O)[O-])nc1Sc1ccc(C(C)(C)C)cc1,13.1 µM (active)
12,Oc1ccc(N=Cc2c(O)ccc3ccccc23)cc1,9.28 µM (active)
13,Cc1ccc(S(=O)(=O)N(C)C)cc1NC(=O)C(C)OC(=O)c1ccc2ccccc2n1 (stereo not given),inactive
14,CN(C)C(=O)c1ccc(NC(=O)c2ccccc2-c2ccccc2)cc1,inactive
15,CCOC(=O)c1cc(NC(=O)c2cccnc2)cc(C(=O)OCC)c1,2.94 µM (active)
16,Cc1ccc2c(c1)C1CN(C)CCC1N2C(=S)Nc1ccc(OC(F)F)cc1 (stereo not given),inactive
17,COc1ccccc1CN1CCN(C(c2ccccc2)c2ccccc2)CC1,13.1 µM (active)
18,COc1ccc(CNC(=O)C2CCN(S(C)(=O)=O)CC2)cc1,inactive
19,CC(OC(=O)CCCOc1ccccc1)C(=O)Nc1ccc(Cl)cn1 (stereo not given),inactive
20,O=C(O)/C=C/c1ccc(OCCCF)cc1,inactive
21,O=C(NCCc1ccc(Cl)cc1)C1CCCN1C(=O)NCc1ccccc1 (stereo not given),inactive
22,Cc1ccc(C)c(N2CCN(C(=O)CCCCn3c(=O)[nH]c4ccccc4c3=O)CC2)c1,inactive

row,SMILES,Potency
1,Cc1occc(=O)c1OCc1ccc(F)cc1,inactive
2,COc1ccc(CNC(=O)C2CCN(C(=O)c3ccccc3)CC2)cc1,inactive
3,CCOCCn1c(C(C)C)nc2ccccc21,inactive
4,COC(=O)c1ccc(CNC(=O)C2CCC(=O)N(Cc3cccc(F)c3)C2)cc1 (stereo not given),inactive
5,Cc1ccc(C)c(NC(=O)COC(=O)Cn2c(C)csc2=O)c1,inactive
6,O=C(Cc1ccccc1)Nc1ccc(NC(=O)c2cccnc2)cc1,inactive
7,O=S(=O)(Nc1cc(Cl)ccc1N1CCOCC1)c1ccccc1Cl,13.1 µM (active)
8,COc1cc(C(CCN2CCN(c3ccccc3)CC2)c2c(OC)cc(OC)c3ccc(=O)oc23)cc(OC)c1OC (stereo not given),13.1 µM (active)
9,COc1ccc(Cl)cc1C(=O)OCC(=O)NCc1cccs1,inactive
10,COc1ccc(C2(O)C(=O)Nc3ccccc32)cc1 (stereo not given),inactive
11,O=C(O)C1CC=C(Cl)CC1C(=O)NCc1ccccc1 (stereo not given),inactive
12,COC(=O)c1ccc(C23CC4(C2)[C@H](CN(Cc2cccnc2)[C@@H]4c2ccccc2)C3c2ccc(Cl)nc2)cc1 (stereo not given in full),10.4 µM (active)
13,O=[N+]([O-])C(=c1ccc2c(c1)N1C3=C(CCCC3)CC3CCCCC31N=2)[N+](=O)[O-] (stereo not given),2.94 µM (active)
14,O=[N+]([O-])c1ccc(N(CCO)Cc2ccccc2)c([N+](=O)[O-])c1,4.65 µM (active)
15,CCOC(=O)C1CCN(S(=O)(=O)c2ccc3c(c2)N(C(C)=O)CCO3)CC1,inactive
16,CC(Sc1nnc(-c2ccccc2F)n1C1CC1)C(N)=O (stereo not given),inactive
17,Cc1cccc(OP(=O)(Nc2c(C)n(C)n(-c3ccccc3)c2=O)Oc2cccc(C)c2)c1,inactive
18,CN(Cc1ccccc1)C(=O)C(=O)c1cn(CC(=O)N2CCCC2)c2ccccc12,inactive
19,Cc1c(C)c2c(OCC(=O)NCCCO)cc3c(c2oc1=O)CCC(C)(C)O3,inactive
20,COc1ccc(N(CC(=O)NCc2ccc(F)cc2)C(=O)CCC(=O)Nc2nccs2)cc1,inactive
21,O=C(CSc1nnc(-c2cccs2)n1Cc1ccccc1)N1CCc2ccccc2C1,6.57 µM (active)
